A selection: hits, their analogues and other compounds. The true share with any hit is near 2.4%.
Rpn11 block: blocks the human proteasome subunit Rpn11 | actives 0.59% (n = 360,000) | inhibition, % at 20 µM | human 26S proteasome, Ub4-pepOG fluorescence polarization; 20S core pre-blocked with epoxomicin;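 active = inhibition at 20 µM, scaled to each plate's controls, above about 33%, limit read from the data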
NadD inh: blocks S. aureus nicotinate mononucleotide adenylyltransferase. purified NadD enzyme, colorimetric absorbance read-out. inhibition, % at 20 µM. actives 0.78% (n = 360,000). AID 602399; in the data active = inhibition above about 26%
PREPL inhibitor: human PREPL enzyme inhibition; Q4J6C6; actives 0.68% (n = 320,000); inhibition, % at 5.96 µM; AID 2751; recombinant PREPL, fluorescence polarization activity-based probe; in the data active = inhibition above about 43%;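 also: 0% = enzyme with DMSO and 100% = wells lacking enzyme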
PP5 primary: PP5 (human) phosphatase inhibition; P53041; purified PP5c, OMFP substrate fluorescence; inhibition, % at 6.7 µM; actives 0.18% (n = 320,000);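 active = inhibition above the campaign's mean inhibition across all tested compounds plus 3 SD, cut at about 9.5% in these data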;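 also: 0% = DMSO only and 100% = 100 µM cantharidin control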
PP1 inh: PP1-alpha (human) inhibition in PP5 counter-screen; inhibition, % at 6.7 µM; actives 0.9% (n = 320,000); AID 2235; purified PP1alpha, OMFP fluorescence;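 active = inhibition above the mean inhibition of all tested compounds plus 3 SD, computed separately for each screening campaign, cut at about 15% in these data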
Target sequence (P62136 whole entry, looked up): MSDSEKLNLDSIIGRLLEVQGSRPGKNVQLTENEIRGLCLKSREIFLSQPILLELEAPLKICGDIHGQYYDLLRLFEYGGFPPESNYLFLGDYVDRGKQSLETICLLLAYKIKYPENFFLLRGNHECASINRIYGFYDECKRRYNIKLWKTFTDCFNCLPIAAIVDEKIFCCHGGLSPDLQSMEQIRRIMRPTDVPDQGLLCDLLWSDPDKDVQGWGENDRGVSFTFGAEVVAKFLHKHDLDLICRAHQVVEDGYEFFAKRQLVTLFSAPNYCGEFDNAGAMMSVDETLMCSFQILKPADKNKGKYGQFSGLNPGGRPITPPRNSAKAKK
PP1 inh confirm: human PP1 phosphatase inhibition, confirmation | shares compounds with PP1 inh | purified PP1alpha, OMFP substrate fluorescence | inhibition, % at 6.7 µM | actives 52% (n = 1,900) | AID 2358;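 active = mean PP1 inhibition above a set limit taken from the earlier primary screen, cut at about 15% in these data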
PP5 inh counter: inhibits human PP5 phosphatase in PP1 counter-screen | purified PP5c, OMFP fluorescence | shares compounds with PP1 inh | inhibition, % at 6.7 µM | actives 4% (n = 1,900) | AID 2360;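 active = mean PP5 inhibition over triplicate wells above about 9.5% taken from the earlier PP1 screen, limit read from the data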
* marks the source's active call; other numbers are inactive results.

For COc1ccc2cc3c(N)nn(C(=O)Cc4ccc(Cl)cc4)c3nc2c1 the results were Rpn11 block 9, NadD inh 21, PREPL inhibitor 24, PP5 primary 1, PP1 inh 21*, PP1 inh confirm 12 and PP5 inh counter -4.
Screening CC(=O)NC(c1ccc(Cl)cc1Cl)c1ccc2cccnc2c1O (centres undefined) returned Rpn11 block 22 and NadD inh 5.
CCCCC(CC)CN=C(N)NC(N)=NCCCCCCN=C(N)NC(N)=NCC(CC)CCCC (centres undefined) was read as Rpn11 block 102*, NadD inh 15, PREPL inhibitor 37, PP5 primary 7, PP1 inh 46*, PP1 inh confirm 29* and PP5 inh counter 4.
CC(C)COC(=O)N(C)C[C@@H]1OCc2cnnn2CCCC(=O)N([C@@H](C)CO)C[C@H]1C was read as Rpn11 block -3 and NadD inh -2.
Screening CCOC(=O)C1(Cc2ccccc2C)CCCN(C(=O)c2ccc(OC)o2)C1 (centres undefined) returned Rpn11 block 8, NadD inh -3, PREPL inhibitor 7, PP5 primary 4, PP1 inh 26*, PP1 inh confirm -2 and PP5 inh counter -2.
`CC[C@]1(C(=O)OC)[C@H]2C(=O)N(C)C(=O)[C@H]2[C@H]2CN(C)C(=NC3CCCCC3)N21` gave Rpn11 block -12 and NadD inh 2.
For O=C(Cn1c(=O)n(Cc2ccco2)c(=O)c2c3c(sc21)CCCCC3)c1ccccc1 the results were Rpn11 block -6, NadD inh 35*, PREPL inhibitor 17, PP5 primary 3, PP1 inh 25*, PP1 inh confirm 16* and PP5 inh counter -1.
For COc1ccc(NCc2nnc(SCC(=O)Nc3nc(-c4ccccc4)cs3)n2-c2ccccc2)cc1 the results were Rpn11 block 0, NadD inh 29, PREPL inhibitor 7, PP5 primary 2, PP1 inh 32*, PP1 inh confirm 26* and PP5 inh counter -4.
For Cn1nc(C(=O)NCC2COc3ccccc3O2)c2ccccc2c1=O (centres undefined) the results were Rpn11 block -4, NadD inh 0, PREPL inhibitor 2, PP5 primary 1 and PP1 inh 0.
O=S(=O)(c1cccs1)N1CCN(Cc2cccc(F)c2)CC1 was read as Rpn11 block -1, NadD inh -4, PREPL inhibitor 0, PP5 primary 2, PP1 inh 27*, PP1 inh confirm 1 and PP5 inh counter 0.
C#CCOCCOCCOCCNc1nc(N2CCN(C(=O)[C@H](CCCCN)n3cc(CC(C)O)nn3)CC2)nc(N2CCN(C(=O)[C@H](Cc3ccc(O)cc3)n3cc(CCO)nn3)CC2)n1 (some centres undefined) was read as Rpn11 block -11 and NadD inh -6.
`COc1ccc(C(=O)Oc2cc3c4c(c2)C(C)=CC(C)(C)N4C(=O)C3=O)cc1OC` gave Rpn11 block 1, NadD inh -1, PREPL inhibitor -2, PP5 primary 1 and PP1 inh 1.
`CCc1ccc(NS(=O)(=O)c2ccc3[nH]cc(C(=O)N4CCc5ccccc54)c(=O)c3c2)cc1` gave Rpn11 block 6, NadD inh 22, PREPL inhibitor -19, PP5 primary 0, PP1 inh 19*, PP1 inh confirm 2 and PP5 inh counter -2.
For COc1cc(/C=C2\C(=N)N3N=C(S(C)(=O)=O)SC3=NC2=O)ccc1OCCOc1ccccc1C the results were Rpn11 block 3, NadD inh 19, PREPL inhibitor 21, PP5 primary -1 and PP1 inh 10.
COc1ccccc1N1Cc2ccccc2C1 was read as Rpn11 block 17, NadD inh 17, PREPL inhibitor 6, PP5 primary 3, PP1 inh 18*, PP1 inh confirm 24* and PP5 inh counter 2.
CCOC(=O)C1=C(O)C(=O)NC(c2ccccc2)=C(OC2CCCCC2)C1 was read as Rpn11 block 5, NadD inh 10, PREPL inhibitor 0, PP5 primary 1, PP1 inh 24*, PP1 inh confirm 31* and PP5 inh counter -1.
Screening O=C(Nc1cccnc1)c1ccc(Cl)c(S(=O)(=O)N2CCCC2)c1 returned Rpn11 block -10, NadD inh -3, PREPL inhibitor -3, PP5 primary 2, PP1 inh 38*, PP1 inh confirm -4 and PP5 inh counter -8.
`CCCCCCCCCCCCCCCCn1cc[n+](C)c1` gave Rpn11 block 97*, NadD inh 16, PREPL inhibitor 24, PP5 primary 3, PP1 inh 25*, PP1 inh confirm -12 and PP5 inh counter 1.

Source: PubChem (several laboratories)
